The source of these data is the supplement of paper PMC10037445.

Structures are written as SMILES. Whole data set: some 2,900 compounds, median “NF-kB SEAP reporter activity, fold change vs agonist alone” near 0.99, cut for the highest 2% near 2.6. This excerpt belongs to a sample that is enriched for the highest values.

Experiment [1] relates to RAW-Dual. The experiment can be described thus: NF-kB SEAP reporter activity, fold change vs agonist alone; higher = enhanced NF-kB activity. To be noted: library stock concentration (final ~1000-fold dilution): 10 mM, cytotoxicity flag (confluency mask): not cytotoxic. The method in brief: (§1)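 Supernatant from RAW-Dual macrophages was read after 20 hours for IRF by QuantiLuc luminescence and for NF-κB by QuantiBlue absorbance at 620 nm. The cells (50,000 cells/well in DMEM, 384-well plates, 37 °C, 5% CO2) had received 50 nL of library stock by pin tool and, 1 h later, a PRR agonist. Reporter activity is expressed relative to agonist-alone wells as fold change, and wells were flagged cytotoxic if IncuCyte confluency was under 70% of agonist controls in both mask sets.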

The test system of experiment [2] is RAW-Dual. In words: NF-kB SEAP reporter activity, fold change vs agonist alone; cytotoxicity flag (confluency mask): not cytotoxic; higher = enhanced NF-kB activity. In short, it runs like this: as §1
The mark [3] stands for this setting: agonist: ODN 1826 (TLR9) 0.5 ug/mL.
Setting [4] is: agonist: Pam2CSK4 (TLR2/6) 0.1 ug/mL.
Where [5] appears, read: agonist: Pam3CSK4 (TLR2/1) 0.1 ug/mL.

Consider `CCOc1ccc(Cc2cc(C34OCC(CO)(O3)C(O)C(O)C4O)ccc2Cl)cc1` (configuration not stated), for which the “NF-kB SEAP reporter activity” value in experiment [1] (agonist: MPLA (TLR4) […]) is 1.09.

Turning to `CCOc1ccc(Cc2cc(C34OCC(CO)(O3)C(O)C(O)C4O)ccc2Cl)cc1` (configuration not stated) (library stock concentration (final ~1000-fold dilution): 10 mM), the “NF-kB SEAP reporter activity” value in experiment [2] (agonist: LPS (TLR4) 0.1 ug/mL) was 0.975; in experiment [2] (setting [3]), 1.1; in experiment [2] (setting [4]), 1.13; in experiment [2] (setting [5]), 0.829.

As for `COc1ccc(CCN(C)CCCC(C#N)(c2ccc(OC)c(OC)c2)C(C)C)cc1OC.Cl` (configuration not stated), the “NF-kB SEAP reporter activity” value in experiment [1] (agonist: Imiquimod (TLR7) […]) is 0.98; in experiment [1] (agonist: MPLA (TLR4) […]), 1.03.

For `COc1ccc(CCN(C)CCCC(C#N)(c2ccc(OC)c(OC)c2)C(C)C)cc1OC.Cl` (configuration not stated) (library stock concentration (final ~1000-fold dilution): 10 mM), the “NF-kB SEAP reporter activity” value in experiment [2] (agonist: LPS (TLR4) 0.1 ug/mL) was 1.06; in experiment [2] (setting [3]), 0.89; in experiment [2] (setting [4]), 0.949; in experiment [2] (setting [5]), 1.04.

In the case of `O=S(=O)(NCCSSCCNS(=O)(=O)c1cc(Cl)ccc1Cl)c1cc(Cl)ccc1Cl`, the “NF-kB SEAP reporter activity” value in experiment [1] (agonist: Imiquimod (TLR7) […]) came to 1.13; in experiment [1] (agonist: MPLA (TLR4) […]), 1.03.

As for `O=S(=O)(NCCSSCCNS(=O)(=O)c1cc(Cl)ccc1Cl)c1cc(Cl)ccc1Cl` (library stock concentration (final ~1000-fold dilution): 10 mM), the “NF-kB SEAP reporter activity” value in experiment [2] (agonist: LPS (TLR4) 0.1 ug/mL) turned out to be 0.705; in experiment [2] (setting [3]) it was 0.705; in experiment [2] (setting [4]), 0.573; in experiment [2] (setting [5]), 0.312.

Take `Cc1cc([N+](=O)[O-])ccc1NS(=O)(=O)c1cc(Cl)ccc1Cl`: the “NF-kB SEAP reporter activity” value in experiment [1] (agonist: Imiquimod (TLR7) […]) was determined as 1.01; in experiment [1] (agonist: MPLA (TLR4) […]), 1.41.

As to `Cc1ccc([N+](=O)[O-])cc1S(=O)(=O)N(C)C` (library stock concentration (final ~1000-fold dilution): 10 mM), the “NF-kB SEAP reporter activity” value in experiment [2] (agonist: LPS (TLR4) 0.1 ug/mL) stood at 1.07; in experiment [2] (setting [3]), 0.867; in experiment [2] (setting [4]), 0.994; in experiment [2] (setting [5]), 1.36.

Turning to `Cc1ccc([N+](=O)[O-])cc1S(=O)(=O)N(C)C`, the “NF-kB SEAP reporter activity” value amounted to 0.951 in experiment [1] (agonist: Imiquimod (TLR7) […]) and 1.14 in experiment [1] (agonist: MPLA (TLR4) […]).

Regarding `CN1CC(=O)N2C(Cc3c([nH]c4ccccc34)C2c2ccc3c(c2)OCO3)C1=O` (configuration not stated), the “NF-kB SEAP reporter activity” value in experiment [1] (agonist: Imiquimod (TLR7) […]) turned out to be 0.955; in experiment [1] (agonist: MPLA (TLR4) […]) it was 0.984.

On to `CN1CC(=O)N2C(Cc3c([nH]c4ccccc34)C2c2ccc3c(c2)OCO3)C1=O` (configuration not stated) (library stock concentration (final ~1000-fold dilution): 10 mM), for which the “NF-kB SEAP reporter activity” value came to 1.17 in experiment [2] (agonist: LPS (TLR4) 0.1 ug/mL), 1.18 in experiment [2] (setting [3]), 1.13 in experiment [2] (setting [4]) and 1.11 in experiment [2] (setting [5]).

As to `Cc1cc([N+](=O)[O-])ccc1NS(=O)(=O)c1cc(Cl)ccc1Cl` (library stock concentration (final ~1000-fold dilution): 10 mM), the “NF-kB SEAP reporter activity” value in experiment [2] (agonist: LPS (TLR4) 0.1 ug/mL) stood at 3.09; in experiment [2] (setting [3]), 0.67; in experiment [2] (setting [4]), 0.323; in experiment [2] (setting [5]) it was 0.349.

Turning to `COC(C)Cn1c(=O)n(C)c2cnc3ccc(-c4cncc(C(C)(C)O)c4)cc3c21` (configuration not stated), the entries for the “NF-kB SEAP reporter activity” value in experiment [1] (agonist: Imiquimod (TLR7) […]) and in experiment [1] (agonist: MPLA (TLR4) […]) were 0.865 and 1.85, respectively.
